Data from PubChem BioAssay AID1259313 (Sanford-Burnham Center for Chemical Genomics, 2017).
The campaign covered roughly 340,000 compounds. About 8,500 (2.5%) were called active. What follows is part of a selection rich in actives, with near analogues and random picks from the rest. A number with no mark means an inactive call.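 The calls were made as follows: active = melting temperature shift of at least 10% of the positive control shift, at one fixed dose; inactive = the rest.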

Test system: Glutamate receptor ionotropic, NMDA 3A (GRIN3A) ligand-binding domain
Test: NR3A LBD thermal stabilization by compounds – biophysical, differential scanning fluorimetry, uHTS, primary screen (AID 1259313)
Details: at 25 µM, stronger effect = higher value, 0% = protein alone, 100% = glycine-bound protein

Structure (SMILES) | Tm shift relative to glycine control
CCOc1cccc2cc(C(=O)OCC(=O)Nc3c(C)cccc3CC)c(=O)oc12 | -0.27%
CNC1(c2nnnn2-c2c(C)cccc2C)CCOC(C)(C)C1 (stereo not given) | 0.08%
C/C(CC(=O)NC(C)c1ccccc1)=N\NC(N)=S (stereo not given) | -2.12%
Cc1ccc(C)c(C(=O)N2CCC(n3nccc3NC(=O)C3CC3)CC2)c1 | 0.44%
C=CCC1(C#N)C(=S)NC(C)=C(C(=O)OCC)C1c1ccccc1 (stereo not given) | -1.45%
NC(=O)C[n+]1cccc(C(N)=O)c1 | -0.09%
CCO[C@@H]1OC(C(N)=O)=C[C@H](c2ccc(Br)cc2)[C@H]1CCCO | 2.58%
C[C@H](O)[C@@H]1C(=O)N2CCc3ccc(N4CCOCC4)cc3[C@@H]2C[C@@H]1N(C)C(=O)C(C)(C)C | -1.15%
O=c1ccn([C@@H]2O[C@H](CNS(=O)(=O)c3cc4ccccc4s3)[C@@H](O)[C@H]2O)c(=O)[nH]1 | -1.03%
COC(=O)c1ccc(NCc2cc(O)ccc2O)cc1 | 5.08%
COc1ccc2nc(SCC(=O)Nc3c(C)cc(C)cc3C)[nH]c2c1 | 2.89%
COc1ccc2c(C)cc3nnnn3c2c1 | 1.26%
CCC1(CC)NC(=O)N(Cc2nc3ccccc3s2)C1=O | -0.61%
c1ccc(CCc2ccccn2)cc1 | 1.84%
COc1ccc(C(=O)NC(Cc2ccc(OC(=O)c3ccc(OC)cc3)cc2)C(=O)O)cc1 (stereo not given) | 1.26%
Cc1cc(C(=O)OCC(=O)NCc2ccco2)c(C)n1-c1ccccc1 | -1.04%
CCOC(=O)c1cc2cc(-c3c(C(=O)OCC)oc4cc(O)cc(O)c4c3=O)ccc2o1 | 22.4% (active)
O=C(NN=Cc1ccc([N+](=O)[O-])cc1)C1CC1 | -0.92%
COc1ccc(Br)cc1CN(C)CC(=O)Nc1cc(Cl)cc(Cl)c1 | -14.8%
O=C(NN=Cc1ccccc1O)NN=Cc1ccccc1O | 29.9% (active)
CC1=NN(C(C)C)C(=O)C1 | -0.17%
Cc1cc(F)ccc1S(=O)(=O)Nc1ncnc2scc(-c3ccc(F)cc3)c12 | 10.2% (active)
CCCCCN(C(=O)NC(=O)Nc1ccccc1C)S(C)(=O)=O | -1.26%

Structure (SMILES) | Tm shift relative to glycine control
COc1cc(Br)c(-c2sc(Nc3ccccc3)n[n+]2-c2ccccc2)cc1OC | -12%
Cc1nc2ccccc2nc1N/N=C/c1ccc(O)cc1O | 34.3% (active)
COc1ccc(S(=O)(=O)N2CCN(c3ncnc4c(-c5ccccc5)nsc34)CC2)cc1 | -1.19%
COC(=O)c1ccc(/C=N/OCC(=O)Nc2cc(F)ccc2F)cc1 | 1.06%
CCN(CC)S(=O)(=O)c1ccc(NC(=O)c2cccnc2Cl)c(NC(=O)c2cccnc2Cl)c1 | -0.78%
CCC(C)n1[nH]c(=O)cc1N (stereo not given) | -2.66%
O=C(CC(c1ccccc1)c1ccccc1)NCC(O)c1ccc([N+](=O)[O-])cc1 (stereo not given) | -6.68%
Cc1ccc(O)c(/C=N/NC(=O)COc2ccc3c(C)cc(=O)oc3c2)c1 | 16.8% (active)
CC(=O)c1c(C)[nH]c(C(=O)OCC(=O)Nc2sc3c(c2C#N)CCCC3)c1C | 4.13%
Cc1ccc(N=C2NC(=O)/C(=C/C=C/c3ccco3)S2)cc1C | 9.42%
CCOC(=O)c1ccccc1NC(=O)CSc1nc2ccccc2c(=O)[nH]1 | -1.86%
COc1cccc(NC(=O)CN(C)C(=O)/C=C/c2cn(-c3ccccc3)nc2-c2cccs2)c1 | 10.7% (active)
O=C(NCc1cccs1)c1ccc2c(c1)ncn2C1CCCC1 | -0.09%
O=C(Nc1ccccc1)c1ccc(NC(=O)c2cccs2)cc1 | 27% (active)
O=C(CCl)Nc1ccc(Sc2ccc(NC(=O)CCl)cc2)cc1 | -12.3%
O=C(Cc1ccccc1)Nc1cccc(C(=O)N/N=C/c2ccco2)c1 | 1.04%
COc1cc(Cl)c(C)cc1NC(=O)[C@@H]1CCCN1C(=O)c1cccs1 | -1.61%
COCCCN1C(=O)c2ccc(C(=O)OCC(=O)NCc3ccccc3OC)cc2C1=O | -0.26%
COc1ccc(-c2csc3ncnc(N4CCN(S(=O)(=O)c5cccc(F)c5)CC4)c23)cc1 | -1.02%
O=C(Cn1nnc(-c2ccccc2)n1)N/N=C/c1ccc(-c2ccc(Cl)cc2)o1 | 384% (active)
O=C(Nc1ccccc1-c1ccccc1)c1cccs1 | -0.76%
NC(=O)c1ccc(NC(=O)COC(=O)c2c3c(nc4ccccc24)/C(=C\c2ccc4c(c2)OCO4)CCC3)cc1 | 31.8% (active)
